The values below come from PubChem BioAssay (NCI).

Compounds without any hit were thinned out: in the full panel of roughly 83,000, 20% have a hit.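 Negative percent growth values reflect cell death: -40 means 40% of the cells present at the start died, and -100 means all died.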 A number with no mark means an inactive call. Active and inactive are the calls of the source.

For the assay, the system named is UACC-62 melanoma. Kind of assay: NCI-60 one-dose screen, 48 h (100 = growth as untreated, 0 = no growth, -100 = all killed). The note with it: 10 µM unless noted. How it is done: Growth inhibition of the UACC-62 human tumor cell line is measured as a screen for anti-cancer activity. Cells are grown in 96 well plates and exposed to the test compound for 48 hours. Compounds are tested at a single concentration, which is 10^-5 M for most compounds. The reported endpoint is percent growth (GI% or GIPRCNT), where numbers from 0 - 100% represent growth inhibition, and numbers from -100% - 0 represent cell death. For example, a value of 40 represents 60% growth inhibition. A value of 0 means no net growth occurred over the course of the experiment. A value of -40 indicates 40% of cells at the beginning of the experiment died by the end of the experiment. A value of -100 means all cells are dead at the end of the experiment.
NCI-60 Human Tumor Cell Lines Screen was performed using the standard one-dose NCI protocol, which is described in more detail at https://dtp.cancer.gov/discovery_development/nci-60/default.htm.
Compounds with GIPRCNT values below 10 were considered active. Activity score was based on GIPRCNT using the following formula: […]
Score is 0 for GIPRCNT values of 100 or above, 50 for GIPRCNT values of 0, and 100 for GIPRCNT values of -100.
For `O=C(CSc1nnnn1-c1ccccc1)Nc1ccc(Oc2ccccc2)cc1`, the growth is 82.3%. Under `CN1CCN(c2ccc(NC3=CC(=O)c4ncncc4C3=O)cc2)CC1` stands -89.8% (active); under `CCn1cc(Cc2cc(C(=O)Nc3cc4cc(OC)c(OC)cc4c(C)n3)ccc2Cl)cn1`, 43.8%; under `CCOC(=O)/C(=C(/C)NCC(C)C)c1cc(O)c(O)c2c(C)cc(=O)[nH]c12`, 66.8%. Under `COc1ccc(C(=O)/C=C/c2ccccc2)cc1S(N)(=O)=O` stands 79.2%. Turning to `CCN1CCN(CCNc2nccc(-c3c(-c4ccc(F)c(O)c4)nc4occn34)n2)S1(=O)=O`, the growth is -44.9% (active). Under `C=CC(=O)Nc1cccc(Oc2nccc(Nc3nnc(-c4ccc(Br)cc4)s3)n2)c1` stands 87.6%; under `O=C(O)CCCCCCCCCCN1C(=O)/C(=C2/C(=O)N(CC(=O)O)c3ccc(Br)cc32)SC1=S`, 80.3%. Under `COc1cc(/C=C/C(=O)c2cccc(-n3cc(-c4ccc(Cl)cc4)[nH]c3=O)c2)ccc1O` stands 64.3%. Under `O=C(OCc1ccc2c(Cl)cc(Cl)c(O)c2n1)N1CCN(C(=O)c2cc3ccccc3[nH]2)CC1` stands -2.56% (active). Consider `CNC(=O)Nc1ccc(-c2ccc3ncnc(Nc4cccc(Cl)c4)c3c2)cc1`, for which the growth was 64.7%. With `CC/C(=C(/c1ccc(O)cc1)c1ccc(OCCN2CCCCC2)cc1)c1ccc(OC)cc1`, the growth is 112%. Under `COc1cccc(-c2cn3nc(-c4cn(C)c5ccccc45)sc3n2)c1` stands 77.9%; under `COC1/C=C/OC2(C)Oc3c(C)c(O)c4c(O)c(c(/C=N/N(c5ccccc5)c5ccccc5)c(O)c4c3C2=O)NC(=O)C(C)=C/C=C/C(C)C(O)C(C)C(O)C(C)C(OC(C)=O)C1C` (stereo not given), 48.3%. Under `COC(=O)c1c(C)nc(C)c2c1C(=O)C=C(NCc1ccccc1)C2=O` stands 65.8%; under `CCOc1ccc(NC(=O)Nc2ccc(OCC)cc2)cc1`, 105%.

On to `CCN(CC)CCOc1ccc2ccc(=O)oc2c1`, for which the growth is 94.8%. Turning to `CCOC(=O)NCCCC(=O)NCCc1ccccc1`, the growth was 107%. Consider `C1CCC(N2CN3c4nonc4N4CN(C5CCCCC5)CN5c6nonc6N(C2)C3C45)CC1` (stereo not given), for which the growth was 88.7%. Turning to `COc1cc(N2C(=O)[C@H](Cl)C2c2ccc(SC)cc2)cc(OC)c1OC` (stereo not given in full), the growth is 29.5%. Take `NS(=O)(=O)c1ccc(C(=O)NN2C(=O)c3ccccc3C2=O)cc1`: the growth was 102%.

With `COc1ccc2c(c1)CC[C@@H]1[C@@H]2CC[C@]2(C)C3C(=CC(COC(C)=O)C4C(=O)N(c5ccc(Cl)cc5)C(=O)C43)C[C@@H]12` (stereo not given in full), the growth was 83.2%. Under `Nc1ncnc2c1N=C(c1ccc(F)cc1)CC(c1cccc(Nc3ccnc4cc(Cl)ccc34)c1)N2` (stereo not given) stands 89.5%. As for `CCn1cc(C(=O)N/N=C/c2cccc(F)c2)c(=O)c2cc(F)c(N3CCNC(C)C3)c(F)c21` (stereo not given), the growth was 64.8%. The value for `CCOC(=O)c1[nH]cc2c1CCc1sc(Nc3ccccn3)nc1-2` was 86.5%; that for `COC(=O)c1nc(-c2ccccc2)oc1S(=O)(=O)N1CCCC(C)C1` (stereo not given) was 84.7%; that for `O=C1/C(=C/c2ccc(Cl)cc2)CN(C(=O)C(Cl)Cl)C/C1=C\c1ccc(Cl)cc1` was -59.6% (active).

Regarding `Cn1cc(-c2csc(-c3cn(C)c4ccccc34)n2)c2cnccc21`, the growth was 61.4%.

For `O=C1/C(=C/c2cccc(Br)c2)COc2ccc(O)cc21`, the growth was 42.6%. Under `Cc1cc(NCCCNc2ccnc3cc(Cl)ccc23)nc(Nc2ccc(C(=O)N3CCCCC3)cc2)n1` stands -71.2% (active); under `COc1cc([C@@H](CCO)C[C@H](C)c2ccc3ccccc3c2)cc(OC)c1OC`, 39.2%; under `COc1ccc(N=C2NN=C(c3c[nH]c4ccccc34)CS2)cc1OC`, 35.6%. In the case of `COC(=O)[C@]1(C)CCC[C@]2(C)[C@H]3C[C@@H]4[C@H]5[C@@H]6CC/C(=N\OCC/C(N)=N/O)[C@H]5[C@@]3(CC[C@H]21)CC4(C(C)C)O6`, the growth is 58.5%. The value for `O=[N+]([O-])c1c(O)c(Cl)cc(Cl)c1Cl` was 100%; that for `O=Nc1ccc(NC(=O)Nc2ccc([N+](=O)[O-])cc2)cc1` was 76.9%. For `O=C1C(Cl)=C(Nc2ccccc2)C(=O)c2ccccc21`, the growth is -49.8% (active). The value for `Cc1ccc(C(=O)c2ccc(CC(=O)N/N=C/c3cccc(O)c3O)n2C)cc1` was 39.1%; that for `COc1ccc(/C=N/NC(=O)Cn2c(-c3ccc(S(C)(=O)=O)cc3)nc3ccccc32)cc1` was 90.8%. Under `COc1ccc(CNc2ccc3nc(NC(=O)CN4CCCCCC4)sc3c2)cc1` stands 73.8%.

As for `COc1ccc2c(c1)C(C)Cc1c(ncnc1-n1cnc3cc(C)ccc31)N2C` (stereo not given), the growth was 36.1%.
